# Molecular target: AgAbp1
# Experiment: SPOT peptide array binding signal intensity (averaged, normalized) (arbitrary units (background-subtracted, floor 0; scale differs between SH3 domains)); higher = stronger binding of the SH3 domain to the peptide
# Procedure, shortened: (§1)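 Binding signal is given in arbitrary units that differ between domains and is the normalized, background-subtracted spot intensity averaged across replicates. Each GST-SH3 fusion from one of four yeast species was made in E. coli BL21(DE3), purified on glutathione Sepharose and incubated at 10 μg/ml overnight at 4°C on cellulose-bound synthetic 15-mer peptides in which cysteines were replaced by serines. Detection used anti-GST antibody, an HRP anti-mouse secondary and luminol, followed by imaging and Genespotter quantification.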
row,Binder,SPOT peptide array binding signal intensity
1,RVRKTHVPASKRPSG,81.5

# Molecular target: AgBbc1
# Experiment: as above
# Procedure, shortened: as §1
row,Binder,SPOT peptide array binding signal intensity
1,RVRKTHVPASKRPSG,105

# Molecular target: AgBem1-D1
# Experiment: as above
# Procedure, shortened: as §1
row,Binder,SPOT peptide array binding signal intensity
1,RVRKTHVPASKRPSG,48.5

# Molecular target: AgBzz1-D1
# Experiment: as above
# Procedure, shortened: as §1
row,Binder,SPOT peptide array binding signal intensity
1,RVRKTHVPASKRPSG,2

# Molecular target: AgBzz1-D2
# Experiment: as above
# Procedure, shortened: as §1
row,Binder,SPOT peptide array binding signal intensity
1,RVRKTHVPASKRPSG,≤ 0

# Molecular target: AgCyk3
# Experiment: as above
# Procedure, shortened: as §1
row,Binder,SPOT peptide array binding signal intensity
1,RVRKTHVPASKRPSG,1

# Molecular target: AgFus1
# Experiment: as above
# Procedure, shortened: as §1
row,Binder,SPOT peptide array binding signal intensity
1,RVRKTHVPASKRPSG,118

# Molecular target: AgHof1
# Experiment: as above
# Procedure, shortened: as §1
row,Binder,SPOT peptide array binding signal intensity
1,RVRKTHVPASKRPSG,7

# Molecular target: AgHse1
# Experiment: as above
# Procedure, shortened: as §1
row,Binder,SPOT peptide array binding signal intensity
1,RVRKTHVPASKRPSG,210

# Molecular target: AgLsb1
# Experiment: as above
# Procedure, shortened: as §1
row,Binder,SPOT peptide array binding signal intensity
1,RVRKTHVPASKRPSG,0.75

# Molecular target: AgLsb4
# Experiment: as above
# Procedure, shortened: as §1
row,Binder,SPOT peptide array binding signal intensity
1,RVRKTHVPASKRPSG,18

# Molecular target: AgMyo5
# Experiment: as above
# Procedure, shortened: as §1
row,Binder,SPOT peptide array binding signal intensity
1,RVRKTHVPASKRPSG,≤ 0

# Molecular target: AgNbp2
# Experiment: as above
# Procedure, shortened: as §1
row,Binder,SPOT peptide array binding signal intensity
1,RVRKTHVPASKRPSG,91

# Molecular target: AgRvs167
# Experiment: as above
# Procedure, shortened: as §1
row,Binder,SPOT peptide array binding signal intensity
1,RVRKTHVPASKRPSG,1

# Molecular target: AgSho1
# Experiment: as above
# Procedure, shortened: as §1
row,Binder,SPOT peptide array binding signal intensity
1,RVRKTHVPASKRPSG,5

# Molecular target: AgSla1-D1-D2
# Experiment: as above
# Procedure, shortened: as §1
row,Binder,SPOT peptide array binding signal intensity
1,RVRKTHVPASKRPSG,18

# Molecular target: AgSla1-D3
# Experiment: as above
# Procedure, shortened: as §1
row,Binder,SPOT peptide array binding signal intensity
1,RVRKTHVPASKRPSG,1.5

# Molecular target: CaAbp1-D1
# Experiment: as above
# Procedure, shortened: as §1
row,Binder,SPOT peptide array binding signal intensity
1,RVRKTHVPASKRPSG,919

# Molecular target: CaAbp1-D2
# Experiment: as above
# Procedure, shortened: as §1
row,Binder,SPOT peptide array binding signal intensity
1,RVRKTHVPASKRPSG,520

# Molecular target: CaBbc1
# Experiment: as above
# Procedure, shortened: as §1
row,Binder,SPOT peptide array binding signal intensity
1,RVRKTHVPASKRPSG,188

# Molecular target: CaBem1-D1
# Experiment: as above
# Procedure, shortened: as §1
row,Binder,SPOT peptide array binding signal intensity
1,RVRKTHVPASKRPSG,18

# Molecular target: CaBzz1-D1
# Experiment: as above
# Procedure, shortened: as §1
row,Binder,SPOT peptide array binding signal intensity
1,RVRKTHVPASKRPSG,30

# Molecular target: CaBzz1-D2
# Experiment: as above
# Procedure, shortened: as §1
row,Binder,SPOT peptide array binding signal intensity
1,RVRKTHVPASKRPSG,48.8

# Molecular target: CaCyk3
# Experiment: as above
# Procedure, shortened: as §1
row,Binder,SPOT peptide array binding signal intensity
1,RVRKTHVPASKRPSG,7.5

# Molecular target: CaFus1
# Experiment: as above
# Procedure, shortened: as §1
row,Binder,SPOT peptide array binding signal intensity
1,RVRKTHVPASKRPSG,200

# Molecular target: CaHof1
# Experiment: as above
# Procedure, shortened: as §1
row,Binder,SPOT peptide array binding signal intensity
1,RVRKTHVPASKRPSG,0.5

# Molecular target: CaHse1
# Experiment: as above
# Procedure, shortened: as §1
row,Binder,SPOT peptide array binding signal intensity
1,RVRKTHVPASKRPSG,9.75

# Molecular target: CaLsb1
# Experiment: as above
# Procedure, shortened: as §1
row,Binder,SPOT peptide array binding signal intensity
1,RVRKTHVPASKRPSG,0.5

# Molecular target: CaLsb4
# Experiment: as above
# Procedure, shortened: as §1
row,Binder,SPOT peptide array binding signal intensity
1,RVRKTHVPASKRPSG,33

# Molecular target: CaMyo5
# Experiment: as above
# Procedure, shortened: as §1
row,Binder,SPOT peptide array binding signal intensity
1,RVRKTHVPASKRPSG,≤ 0

# Molecular target: CaNbp2
# Experiment: as above
# Procedure, shortened: as §1
row,Binder,SPOT peptide array binding signal intensity
1,RVRKTHVPASKRPSG,216

# Molecular target: CaRvs167
# Experiment: as above
# Procedure, shortened: as §1
row,Binder,SPOT peptide array binding signal intensity
1,RVRKTHVPASKRPSG,1

# Molecular target: CaRvs167-3
# Experiment: as above
# Procedure, shortened: as §1
row,Binder,SPOT peptide array binding signal intensity
1,RVRKTHVPASKRPSG,7.25

# Molecular target: CaSho1
# Experiment: as above
# Procedure, shortened: as §1
row,Binder,SPOT peptide array binding signal intensity
1,RVRKTHVPASKRPSG,89

# Molecular target: CaSla1-D1-D2
# Experiment: as above
# Procedure, shortened: as §1
row,Binder,SPOT peptide array binding signal intensity
1,RVRKTHVPASKRPSG,112

# Molecular target: CaSla1-D3
# Experiment: as above
# Procedure, shortened: as §1
row,Binder,SPOT peptide array binding signal intensity
1,RVRKTHVPASKRPSG,≤ 0

# Molecular target: ScAbp1
# Experiment: as above
# Procedure, shortened: as §1
row,Binder,SPOT peptide array binding signal intensity
1,RVRKTHVPASKRPSG,15.5

# Molecular target: ScBbc1
# Experiment: as above
# Procedure, shortened: as §1
row,Binder,SPOT peptide array binding signal intensity
1,RVRKTHVPASKRPSG,15.5

# Molecular target: ScBem1-D1
# Experiment: as above
# Procedure, shortened: as §1
row,Binder,SPOT peptide array binding signal intensity
1,RVRKTHVPASKRPSG,51

# Molecular target: ScBzz1-D1
# Experiment: as above
# Procedure, shortened: as §1
row,Binder,SPOT peptide array binding signal intensity
1,RVRKTHVPASKRPSG,7.5

# Molecular target: ScBzz1-D2
# Experiment: as above
# Procedure, shortened: as §1
row,Binder,SPOT peptide array binding signal intensity
1,RVRKTHVPASKRPSG,≤ 0

# Molecular target: ScCyk3
# Experiment: as above
# Procedure, shortened: as §1
row,Binder,SPOT peptide array binding signal intensity
1,RVRKTHVPASKRPSG,51

# Molecular target: ScFus1
# Experiment: as above
# Procedure, shortened: as §1
row,Binder,SPOT peptide array binding signal intensity
1,RVRKTHVPASKRPSG,117

# Molecular target: ScHof1
# Experiment: as above
# Procedure, shortened: as §1
row,Binder,SPOT peptide array binding signal intensity
1,RVRKTHVPASKRPSG,1

# Molecular target: ScHse1
# Experiment: as above
# Procedure, shortened: as §1
row,Binder,SPOT peptide array binding signal intensity
1,RVRKTHVPASKRPSG,469

# Molecular target: ScLsb1
# Experiment: as above
# Procedure, shortened: as §1
row,Binder,SPOT peptide array binding signal intensity
1,RVRKTHVPASKRPSG,4.5

# Molecular target: ScLsb2
# Experiment: as above
# Procedure, shortened: as §1
row,Binder,SPOT peptide array binding signal intensity
1,RVRKTHVPASKRPSG,7

# Molecular target: ScLsb3
# Experiment: as above
# Procedure, shortened: as §1
row,Binder,SPOT peptide array binding signal intensity
1,RVRKTHVPASKRPSG,420

# Molecular target: ScLsb4
# Experiment: as above
# Procedure, shortened: as §1
row,Binder,SPOT peptide array binding signal intensity
1,RVRKTHVPASKRPSG,5

# Molecular target: ScMyo3
# Experiment: as above
# Procedure, shortened: as §1
row,Binder,SPOT peptide array binding signal intensity
1,RVRKTHVPASKRPSG,2

# Molecular target: ScMyo5
# Experiment: as above
# Procedure, shortened: as §1
row,Binder,SPOT peptide array binding signal intensity
1,RVRKTHVPASKRPSG,1.5

# Molecular target: ScNbp2
# Experiment: as above
# Procedure, shortened: as §1
row,Binder,SPOT peptide array binding signal intensity
1,RVRKTHVPASKRPSG,91.5

# Molecular target: ScPex13
# Experiment: as above
# Procedure, shortened: as §1
row,Binder,SPOT peptide array binding signal intensity
1,RVRKTHVPASKRPSG,≤ 0

# Molecular target: ScRvs167
# Experiment: as above
# Procedure, shortened: as §1
row,Binder,SPOT peptide array binding signal intensity
1,RVRKTHVPASKRPSG,2.17

# Molecular target: ScSho1
# Experiment: as above
# Procedure, shortened: as §1
row,Binder,SPOT peptide array binding signal intensity
1,RVRKTHVPASKRPSG,230

# Molecular target: ScSla1-D1-D2
# Experiment: as above
# Procedure, shortened: as §1
row,Binder,SPOT peptide array binding signal intensity
1,RVRKTHVPASKRPSG,510

# Molecular target: ScSla1-D3
# Experiment: as above
# Procedure, shortened: as §1
row,Binder,SPOT peptide array binding signal intensity
1,RVRKTHVPASKRPSG,8.5

# Molecular target: SpAbp1-D1
# Experiment: as above
# Procedure, shortened: as §1
row,Binder,SPOT peptide array binding signal intensity
1,RVRKTHVPASKRPSG,249

# Molecular target: SpBbc1
# Experiment: as above
# Procedure, shortened: as §1
row,Binder,SPOT peptide array binding signal intensity
1,RVRKTHVPASKRPSG,≤ 0

# Molecular target: SpBzz1-D1
# Experiment: as above
# Procedure, shortened: as §1
row,Binder,SPOT peptide array binding signal intensity
1,RVRKTHVPASKRPSG,41

# Molecular target: SpBzz1-D2
# Experiment: as above
# Procedure, shortened: as §1
row,Binder,SPOT peptide array binding signal intensity
1,RVRKTHVPASKRPSG,≤ 0
2,GRLRPKRIAPWHLIQ,1.5

# Molecular target: SpCyk3
# Experiment: as above
# Procedure, shortened: as §1
row,Binder,SPOT peptide array binding signal intensity
1,RVRKTHVPASKRPSG,≤ 0
2,GRLRPKRIAPWHLIQ,7

# Molecular target: SpHof1
# Experiment: as above
# Procedure, shortened: as §1
row,Binder,SPOT peptide array binding signal intensity
1,RVRKTHVPASKRPSG,89.5
2,GRLRPKRIAPWHLIQ,70

# Molecular target: SpHof1-2
# Experiment: as above
# Procedure, shortened: as §1
row,Binder,SPOT peptide array binding signal intensity
1,RVRKTHVPASKRPSG,≤ 0
2,GRLRPKRIAPWHLIQ,1.5

# Molecular target: SpHof1-3
# Experiment: as above
# Procedure, shortened: as §1
row,Binder,SPOT peptide array binding signal intensity
1,RVRKTHVPASKRPSG,247
2,GRLRPKRIAPWHLIQ,299

# Molecular target: SpHse1
# Experiment: as above
# Procedure, shortened: as §1
row,Binder,SPOT peptide array binding signal intensity
1,RVRKTHVPASKRPSG,112
2,GRLRPKRIAPWHLIQ,309

# Molecular target: SpLsb1
# Experiment: as above
# Procedure, shortened: as §1
row,Binder,SPOT peptide array binding signal intensity
1,RVRKTHVPASKRPSG,3.75
2,GRLRPKRIAPWHLIQ,5.5

# Molecular target: SpLsb4
# Experiment: as above
# Procedure, shortened: as §1
row,Binder,SPOT peptide array binding signal intensity
1,RVRKTHVPASKRPSG,224
2,GRLRPKRIAPWHLIQ,95.5

# Molecular target: SpMyo1
# Experiment: as above
# Procedure, shortened: as §1
row,Binder,SPOT peptide array binding signal intensity
1,RVRKTHVPASKRPSG,4.25
2,GRLRPKRIAPWHLIQ,2.5

# Molecular target: SpNbp2
# Experiment: as above
# Procedure, shortened: as §1
row,Binder,SPOT peptide array binding signal intensity
1,RVRKTHVPASKRPSG,78
2,GRLRPKRIAPWHLIQ,110

# Molecular target: SpPex13
# Experiment: as above
# Procedure, shortened: as §1
row,Binder,SPOT peptide array binding signal intensity
1,RVRKTHVPASKRPSG,2
2,GRLRPKRIAPWHLIQ,4

# Molecular target: SpRvs167
# Experiment: as above
# Procedure, shortened: as §1
row,Binder,SPOT peptide array binding signal intensity
1,RVRKTHVPASKRPSG,1.17
2,GRLRPKRIAPWHLIQ,9

# Molecular target: SpSla1-D1-D2
# Experiment: as above
# Procedure, shortened: as §1
row,Binder,SPOT peptide array binding signal intensity
1,RVRKTHVPASKRPSG,4
2,GRLRPKRIAPWHLIQ,≤ 0

# Molecular target: SpSla1-D3
# Experiment: as above
# Procedure, shortened: as §1
row,Binder,SPOT peptide array binding signal intensity
1,RVRKTHVPASKRPSG,≤ 0
2,GRLRPKRIAPWHLIQ,≤ 0

# Source: the supplement of paper PMC4466140
